# Compounds without any hit were thinned out: in the full panel of roughly 79,000, 15% have a hit. Unmarked numbers belong to inactive results. Activity calls are given as the source filed them. Rule as the data show it: active = growth inhibition above about 70%; inactive = the rest.
# Experiments:
# [1] = NCI Yeast Anticancer Drug Screen. Data for the rad50 strain (AID 155);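 also: 0% = growth of vehicle-only cultures of the same strain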; settings: S. cerevisiae rad50 strain growth inhibition, stronger effect = higher value
# Method in brief: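 Vehicle-treated cultures provide the reference for the growth inhibition reported for compound-exposed, repair-deficient yeast.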
# [2] = NCI Yeast Anticancer Drug Screen. Data for the mec2-1 strain (AID 157); settings: S. cerevisiae mec2-1 strain, stronger effect = higher value
# Method in brief: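 Strain: mec2-1 (DNA repair/cell cycle alteration). Compound exposure, then growth measured; inhibition expressed relative to vehicle.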
# [3] = NCI Yeast Anticancer Drug Screen. Data for the sgs1 mgt1 strain (AID 161);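 also: 0% = growth of cultures given vehicle only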; settings: S. cerevisiae sgs1 mgt1 strain, stronger effect = higher value
# Method in brief: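 Read-out: growth inhibition vs vehicle controls. Cells: mutant yeast strain deficient in DNA damage repair.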
# [4] = NCI Yeast Anticancer Drug Screen. Data for the cln2 rad14 strain (AID 165);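 also: 0% = growth equal to vehicle treated cultures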; settings: S. cerevisiae cln2 rad14 strain, stronger effect = higher value
# Method in brief: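 Compounds are applied to the cln2 rad14 yeast strain, and growth is then compared with that of vehicle-treated cultures to give inhibition.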
# [5] = NCI Yeast Anticancer Drug Screen. Data for the bub3 strain (AID 167); settings: S. cerevisiae bub3 mutant strain, stronger effect = higher value
# Method in brief: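 Mutant yeast screening strain plus compound; vehicle-treated cultures serve as the 0% inhibition reference.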
# [6] = NCI Yeast Anticancer Drug Screen. Data for the mlh1 rad18 strain (AID 175); settings: S. cerevisiae mlh1 rad18 strain growth inhibition, stronger effect = higher value
# Method in brief: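 Read-out is yeast growth inhibition, calculated against vehicle-only controls. The compound was applied to a strain engineered with DNA damage repair alterations.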
# [7] = at 5.0 µM (retest, dose inferred, filed as 0.5)
# [8] = at 50.0 µM (retest, dose inferred, filed as 5.0)
SMILES,"growth inhibition [1, 7] [%]","growth inhibition [1, 8]",growth inhibition ([1]; at 50.0 µM),"growth inhibition [2, 7] [%]","growth inhibition [2, 8]",growth inhibition ([2]; at 50.0 µM),"growth inhibition [3, 7] [%]","growth inhibition [3, 8]",growth inhibition ([3]; at 50.0 µM),"growth inhibition [4, 7] [%]","growth inhibition [4, 8]",growth inhibition ([4]; at 50.0 µM),"growth inhibition [5, 7] [%]","growth inhibition [5, 8]",growth inhibition ([5]; at 50.0 µM),"growth inhibition [6, 7] [%]","growth inhibition [6, 8]",growth inhibition ([6]; at 50.0 µM)
CCOC(=O)C1(Br)CCN(S(=O)(=O)c2ccc(C)cc2)c2ccccc2C1=O (configuration not stated),1,90% (active),96.5% (active),10,97% (active),98% (active),-7,96% (active),97.8% (active),-6,66%,95.2% (active),-3,95% (active),97.5% (active),18,97% (active),98.4% (active)
CC(=O)Oc1c2c(c(OC(C)=O)c3c1n(C(C)=O)c1ccccc1n3C(C)=O)n(C(C)=O)c1ccccc1n2C(C)=O,50,50%,78.2% (active),42,42%,74.8% (active),34,34%,79.7% (active),26,26%,62.5%,44,44%,69.8%,51,51%,69.7%
CC1NC(=O)OC1(C)c1ccccc1 (configuration not stated),3,-3%,50.5%,-5,-12%,9.2%,2,2%,-7.5%,1,-4%,-35.8%,10,30%,12.1%,12,1%,-20.6%
Clc1ccc(CN2COc3c(ccc4cccnc34)C2)c(Cl)c1,2,91% (active),98.1% (active),2,67%,98.9% (active),4,98% (active),99% (active),-9,98% (active),97.7% (active),-6,99% (active),99% (active),3,98% (active),99.1% (active)
O=[N+]([O-])c1cc(I)cc(/C=N/NS(=O)(=O)c2ccc(F)cc2)c1O,16,36%,84.2% (active),12,31%,77.7% (active),19,47%,89.5% (active),0,15%,77.8% (active),3,17%,53%,17,45%,93% (active)
c1cc(SSc2ccncc2)ccn1,47,100% (active),51.1%,50,100% (active),85.5% (active),55,100% (active),56.8%,34,97% (active),42%,45,69%,92.6% (active),65,100% (active),82.1% (active)
Cc1cc(SCC(=O)c2ccc(Br)cc2)cc(C)[o+]1,-14,80% (active),94.5% (active),4,95% (active),95% (active),20,81% (active),91.5% (active),-42,75% (active),90% (active),-5,95% (active),93.1% (active),-8,92% (active),95.1% (active)
CN(C(=O)c1ccc(Cl)cc1)C(=S)N1CCN(c2ccccc2)CC1,-11,72% (active),80.3% (active),-5,80% (active),74.1% (active),-16,82% (active),79% (active),3,41%,61.2%,1,88% (active),63.5%,-10,89% (active),72.5% (active)
ClCc1ccc2oc3ccccc3c2c1,-5,8%,30%,1,0%,17.1%,-12,-4%,27.9%,-1,-8%,43.5%,2,-7%,-23.6%,-3,5%,68.6%
COc1cc(OC)c(C2CC(C)(OC)Oc3cc4c(cc32)OCO4)c(OC)c1 (configuration not stated),4,10%,4.35%,6,3%,17.1%,2,12%,3.8%,5,-4%,5.45%,0,-1%,-2.6%,5,19%,27.9%
O=C(O)C(O)Cc1ccc(O)cc1 (configuration not stated),-150,-144%,-3.2%,-46,-51%,1.1%,-61,-61%,3.7%,-62,-69%,39.2%,-70,-86%,-13.3%,-140,-122%,-6.4%
NNc1c(Cl)cc(Cl)cc1Cl,44,93% (active),98.2% (active),-16,97% (active),98.9% (active),12,94% (active),99.7% (active),21,43%,97.8% (active),67,93% (active),99.2% (active),51,97% (active),99.7% (active)
CN1C(=O)C(C2C(=O)N(C)C(=O)N(C)C2=O)C(=O)N(C)C1=O,13,-3%,2.95%,2,0%,0.9%,0,-11%,12.2%,2,4%,39.4%,0,-2%,-2.2%,1,-2%,8.55%
N#CC(=C1C=CC(=NO)C=C1)c1cccc2ccccc12,36,91% (active),93.2% (active),15,94% (active),95.5% (active),39,92% (active),93.1% (active),3,91% (active),90.2% (active),5,91% (active),96.2% (active),28,91% (active),87.8% (active)
Cc1cc(Oc2nc(Cl)nc(C(Cl)(Cl)Cl)c2Cl)cc(C)c1N(C)C (tested in a mixture with another compound),-5,10%,92.8% (active),-6,-3%,95.8% (active),-2,10%,95.5% (active),-12,-9%,91.9% (active),7,30%,92.6% (active),-8,-5%,95.7% (active)
CCOC(=O)/C(=C/O)c1c[nH]c2ccccc12,0,94% (active),97.8% (active),-4,95% (active),98.3% (active),-4,95% (active),96.8% (active),1,96% (active),96% (active),0,96% (active),97.3% (active),3,96% (active),97.7% (active)
COC(=O)c1ccc(C)cc1CC1Cc2cc(C)ccc2C1=O (configuration not stated),5,54%,36.1%,-21,56%,56.1%,-31,68%,73.9% (active),21,53%,71.8% (active),-34,49%,64.2%,-12,85% (active),70.7% (active)
COc1ccc(C2=C(Cl)C(=O)N(c3ccc(Cl)cc3)C(=O)C2(Cl)Cl)cc1,12,95% (active),93.2% (active),3,97% (active),98.2% (active),13,96% (active),97.1% (active),-10,91% (active),63%,-3,95% (active),93.2% (active),9,94% (active),96% (active)
O=C(O)c1ccccc1SC(Sc1ccccc1C(=O)O)c1cccc(Cl)c1,8,92% (active),88% (active),7,97% (active),80% (active),22,99% (active),97% (active),-1,87% (active),90% (active),9,97% (active),81.5% (active),15,97% (active),98% (active)
